# An excerpt weighted towards active compounds, which were near 0.78% of everything screened.
# CatG inh: inhibitors of human cathepsin G; P08311; purified enzyme, AMC-tetrapeptide fluorescence, pooled mixtures; inhibition, % at 5 µM (by protocol); 62,000 compounds, 0.2% hits;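 active = inhibition above 20% in each of the two mixture wells holding the compound; inactive = inhibition of 20% or less in either well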;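 also: 0% = enzyme control without mixture and 100% = blank lacking enzyme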
# ROCK2 blocker: inhibitors of human Rho kinase 2 | purified ROCK2, Kinase-Glo ATP depletion luminescence | 60,000 compounds, 0.35% hits | O75116 | inhibition, % at 6 µM;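 active = inhibition above the screen-wide mean inhibition plus 3 SD, cut at about 18% in these data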;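 also: plate controls were DMSO wells for no effect and Y-27632 control wells after no-enzyme background subtraction for full effect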
# FXIa inh mix: blocks human factor XIa in pooled compound mixtures; P03951; purified FXIa, fluorogenic substrate; inhibition, % at 5 µM; 62,000 compounds, 0.19% hits;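 also: each value is inhibition by a whole ten-compound pool holding the compound; 0% = enzyme with no mixture and 100% = wells lacking enzyme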
# C1s block: blocks human complement C1s protease activity; 62,000 compounds, 0.16% hits; P09871; mean inhibition % of two 10-compound mixtures (hits give high values), % at 5 µM (by protocol); purified C1s, fluorogenic AMC substrate, pooled mixtures;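 active = inhibition above 20% in each of the two 10-compound mixture wells holding the compound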;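 also: 0% = enzyme wells lacking compound mixture and 100% = no-enzyme blank wells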
# PKA inh: blocks human protein kinase A activity; P17612; PKA Kemptide phosphorylation, Kinase-Glo ATP luminescence; inhibition, % at 6 µM; 65,000 compounds, 0.1% hits;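 active = inhibition above the screen-wide mean inhibition plus 3 SD, cut at about 21% in these data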
# FXIIa inh mix: factor XIIa (human) inhibition, mixture screen; 62,000 compounds, 0.2% hits; AID 684; P00748; purified FXIIa, fluorogenic substrate, pooled mixtures; inhibition, % at 5 µM;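 also: 0% = enzyme without compound and 100% = no enzyme blank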
# Active calls of the source: *; / = no result shown. Rule as the data show it, unless noted: active = inhibition above about 20% (passing the limit was not always enough); inactive = the rest.
SMILES,CatG inh,ROCK2 blocker,FXIa inh mix,C1s block,PKA inh,FXIIa inh mix
O=C(c1ccc2nc(-c3ccco3)c(-c3ccco3)nc2c1)N1CCN(c2ccccc2)CC1,9,-6,1,1,2,1
O=C(CCn1c(=O)oc2ccccc21)N1CCN(C(c2ccccc2)c2ccccc2)CC1,9,2,3,10,5,-18
CNC(=O)CN1C(=O)CSc2ncccc21,9,-1,11,14,-10,6
O=C(COc1ccc(Cl)cc1)OCC(=O)N1CCCCCC1,-2,3,27*,0,-2,0
c1csc(-c2csc3nc(CN4CCOCC4)nc(NCc4ccc5c(c4)OCO5)c23)c1,9,0,9,-12,-2,16
COc1cccc(C2=CC(c3cccc(OC)c3OC)n3nnnc3N2)c1 (stereo unspecified),34,2,2,30*,2,8
CCOC(=O)N1CCN(c2cc(=O)n(-c3cccc(Br)c3)c(=O)[nH]2)CC1,-12,4,-2,-6,8,10
COc1cccc(-c2cc(C(=O)NCCc3ccccc3)no2)c1,22*,/,4,16,1,1
O=C(CCSc1nccn1Cc1ccccc1)N1CCOCC1,22*,6,7,18,7,-4
O=C(O)c1cccc(NS(=O)(=O)c2ccc3nnn(O)c3c2)c1,1,/,5,-12,10,37*
Cc1ccc(SCc2nc(-c3ccncc3)no2)cc1,-1,24*,3,2,21*,3
CCCNC(=O)CC(NS(=O)(=O)c1ccc(Cl)cc1)c1ccco1 (stereo unspecified),9,8,-5,-9,10,4
Fc1ccccc1Cn1nnc2c(-n3ccnc3)ncnc21,-7,27*,4,-8,24*,-4
COc1ccc(S(=O)(=O)N(C)CC(=O)N2CCC(C)CC2)cc1Cl,5,10,2,4,10,2
CCOc1ccc(N2C(=O)CC(N3CCN(c4ccccc4F)CC3)C2=O)cc1 (stereo unspecified),13,4,2,24*,10,1
Nc1nncn1C(=O)c1cccs1,22*,16,13,14,16,15
O=C(OCCN1C(=O)c2ccccc2C1=O)c1cccc(OC(F)F)c1,0,0,6,-3,-5,-10
Nc1nc(NC(=O)c2cccs2)nn1-c1ccccc1,16,7,9,14,4,2
CCOC(=O)N1CCN(C(=O)CN(c2cccc(C)c2)S(=O)(=O)c2ccc(C)cc2)CC1,10,0,7,58*,0,9
Clc1ccccc1Cn1nnc2c(N3CCCC3)ncnc21,/,5,/,/,4,/
CCCCNC(=O)CN1C(=O)C(CC)Oc2ccc(Cl)cc21 (stereo unspecified),9,4,4,-9,7,20*
COc1ccc(NS(=O)(=O)c2cc(OC)ccc2NC(=O)c2cc(C)oc2C)cc1,3,4,3,9,1,2
COc1ccc(CNC(=O)c2cc(-c3ccc(OC)c(OC)c3)on2)cc1,32*,2,10,22*,-2,0
Cc1ccc(SCc2nc(-c3ccccc3)no2)cc1,5,-4,9,0,-6,13
CCCCNC(=O)c1nc2ncc(Br)cn2n1,4,7,25*,1,10,3
SMILES,CatG inh,ROCK2 blocker,FXIa inh mix,C1s block,PKA inh,FXIIa inh mix
OCCNCCCCCOc1ccc(F)cc1,0,7,0,-77,11,3
COc1ccc(C2C(C(=O)c3cccs3)=C(O)C(=O)N2c2nncs2)cc1 (stereo unspecified),22*,/,43*,13,4,1
COc1cccc(C2=CC(c3cccc(OC)c3OC(F)F)n3nnnc3N2)c1 (stereo unspecified),-3,11,1,-17,9,3
Cc1ccc2c(c1)c1c3n2CCN(C(=O)Cn2c(-c4ccccc4)noc2=O)C3CCC1 (stereo unspecified),10,21*,7,8,-6,2
O=C(Nc1ccc(CN2CCOCC2)cc1)c1cc2ccccc2o1,0,-2,-2,-1,-5,12
COC(=O)c1ccc(OC(=O)C2CC(=O)N(c3ccc(C)cc3C)C2)cc1 (stereo unspecified),40,3,31*,-2,0,-4
COC(=O)C(C)NS(=O)(=O)c1ccc(NC(C)=O)cc1 (stereo unspecified),-11,-3,5,-20,7,11
COc1ccc(NC(=O)C2CC(=O)N(c3cc(C)ccc3C)C2)cc1 (stereo unspecified),48,2,67*,-6,5,2
Cc1cc(C(=O)N(C)CC(=O)Nc2ccccc2C(F)(F)F)c(C)o1,8,/,0,5,4,11
CC1Oc2ccccc2N(CC(=O)Nc2ccc3c(c2)OCCO3)C1=O (stereo unspecified),9,1,21*,13,0,4
O=C(O)c1cccc(NS(=O)(=O)c2ccc(Cl)c(C(=O)O)c2)c1,24,5,17,15,-2,22*
N#Cc1c(/N=C/c2cccs2)sc2c1CCC2,11,9,7,12,16,-6
Cc1ccccc1NC(=O)Cn1c(C)nc2ccc(NC(=O)C3CC3)cc2c1=O,-16,19*,3,-14,10,-19
Nc1nonc1-n1nncc1-c1ccccc1,5,/,4,9,28*,-3
N#Cc1cccc(NC(=O)NCCc2c[nH]c3ccccc23)c1,-1,22*,8,-5,8,-14
